# What was measured:
# [1] = biological target: T1, Aspartate--tRNA(Asp/Asn) ligase (Mycobacterium tuberculosis (strain ATCC 25618 / H37Rv)) (UniProt P9WFW3); test: Assay for Asp RNA synthetase-1 from Mycobacterium tuberculosis; assay type: functional; design: scale not given: direction of the effect not stated beside the values; conditions: 30 µM; also: in the data most compounds retested in dose-response had high values
# T1 sequence (whole entry): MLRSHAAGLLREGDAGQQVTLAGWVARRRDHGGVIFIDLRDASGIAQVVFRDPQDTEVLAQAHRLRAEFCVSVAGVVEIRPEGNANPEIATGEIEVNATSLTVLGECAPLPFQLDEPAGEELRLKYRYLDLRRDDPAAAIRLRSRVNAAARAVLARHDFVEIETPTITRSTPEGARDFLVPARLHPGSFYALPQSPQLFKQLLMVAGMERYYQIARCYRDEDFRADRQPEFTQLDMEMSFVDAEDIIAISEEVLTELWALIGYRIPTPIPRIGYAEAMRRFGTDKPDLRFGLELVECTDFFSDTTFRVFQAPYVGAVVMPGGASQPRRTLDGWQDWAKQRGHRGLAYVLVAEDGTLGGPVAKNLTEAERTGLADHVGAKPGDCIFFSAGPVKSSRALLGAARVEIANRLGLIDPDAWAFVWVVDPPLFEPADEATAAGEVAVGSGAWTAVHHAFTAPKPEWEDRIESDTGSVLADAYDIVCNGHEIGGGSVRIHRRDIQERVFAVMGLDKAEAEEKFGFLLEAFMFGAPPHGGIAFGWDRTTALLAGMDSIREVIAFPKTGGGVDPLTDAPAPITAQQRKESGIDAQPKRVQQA
# [2] = biological target: Shiga toxin 2 (Escherichia coli O157:H7) (UniProt P09385+P09386); test: E. coli 0.157:H7 Shiga Toxin SOP - stx2 screening assay; assay type: functional; design: scale not given: direction of the effect not stated beside the values; conditions: 30 µM
SMILES,Percent Effect [1] [%],Percent Effect [2] [%]
COc1ccc(C)cc1CNCc1ccc(-n2nc(C)cc2C)nc1,-2.68,26.6
COCC(c1cccc(C(F)(F)F)c1)N(C)C(=O)c1cc(C)no1 (configuration not stated),-1.95,27.2
COC(=O)COc1nc(CC(C)C)c2c(c1C#N)CCCC2,-0.893,-1.99
Cc1n[nH]c(=O)c2c(NC(=O)CN3CCC(O)CC3)oc(C)c12,1.28,-66.6
C[C@H]1C[C@@H]2CCN(C(=O)c3cccn3C)C[C@H]2O1,-3.96,-0.37
Cc1ccn2cc(C(=O)N3CCCC3c3c(C)nn(C)c3C)nc2c1 (configuration not stated),-1.79,-1.23
Cc1cc(NC(=O)NCc2ccccn2)n(C)n1,3.94,-40.7
O=S(=O)(NCC1CCN(c2cnccn2)CC1)c1c(F)cccc1F,-2.55,4.65
CN(Cc1ccc(F)cc1)[C@@H]1CN(C(=O)c2cccs2)C[C@H]1O,4.22,-17.2
CNc1cc(C2CCCN2Cc2ccccc2C(=O)O)ccn1 (configuration not stated),-0.938,-8.27
Cc1cccc(C(=O)Nc2ccc(OC3CCN(C)CC3)cc2)c1,0.862,-60.2
CC(C)c1nc2n(n1)CC(NCc1ccncc1)CC2 (configuration not stated),-2.1,-1.1
O=C(CNCCn1cccn1)NCC1(c2ccccc2)CC1,1.09,13.4
CN(C)S(=O)(=O)N1CCN(C(=O)c2ccc3ccn(C)c3c2)CC1,-0.254,4.4
CNC(=O)CCCNCc1c(C(C)C)nn(C)c1N(C)C,1.04,3.71
Cc1cnn(CC(C)NCc2ccc(S(C)(=O)=O)cc2)c1 (configuration not stated),1.18,-66.9
CCn1c(CN2CCCN(C(=O)OC)CC2)nc2c(F)cccc21,-0.656,36.3
CCC(=O)Nc1ccc2c(c1)CN(C(=O)c1ccco1)CC2,-3.28,-43.9
CN(Cc1ccco1)C(=O)CN1CCCCC1Cn1cccn1 (configuration not stated),-0.346,-5.72
CCOc1nnc(CN(C)CC2CCCN2c2cccnn2)s1 (configuration not stated),-1.14,-14.4
Cc1nc(C2CCCN(C(=O)c3sccc3C3CC3)C2)no1 (configuration not stated),-0.613,0.602
CC(C)c1nc2c(n1C)CCN(CC(=O)Nc1nccs1)C2,-1.5,26
COc1cccc(CCC2CCCN(C(=O)C3=NN(C)C(=O)CC3)C2)c1 (configuration not stated),1.75,-7.25

SMILES,Percent Effect [1] [%],Percent Effect [2] [%]
CCc1nc(CC(=O)N2CCN(c3cnccn3)CC2)cs1,-3.74,-11.5
CN(c1cccnn1)C1CCN(C(=O)c2ccc3c(c2)COC3)CC1,-2.64,13.1
c1ccc(CN2CCCC2Cn2cncn2)nc1 (configuration not stated),3.85,-7.85
O=C1CO[C@@H]2CN(Cc3cccs3)C[C@H]2N1CC1CC1,12.1,-3.56
CN1CCN(C[C@@H]2OC[C@H]3CN(Cc4ccsc4)CC[C@H]32)CC1,-4.08,3.13
O=C(NCCc1ccsc1)Nc1cccnc1N1CCCC1,1.77,-4.75
Cc1cc(CNC(=O)N2CCN(c3nc(C)c(C)s3)CC2)no1,-1.96,24
O=C([C@@H]1CC[C@@H]2[C@@H](CCN2Cc2cccc(F)c2)O1)N1CCCCO1,0.291,-15
CCc1cnc(C)nc1NCCN1CCCCCC1,4.13,-69.6
O=C(NCCNc1ncccn1)C1CCN(c2ncccn2)CC1,-0.874,5.72
C[C@@H]1CN(C(=O)c2ccsc2)C[C@]12CCN(c1ccsc1)C2=O,-1.75,1.46
CCOC(=O)CCCNC(=O)CN1CCN(c2ncccn2)CC1,6.48,-56.7
Cc1cccnc1CNc1cc(N2CCCC2CO)ncn1 (configuration not stated),-4.52,-6.27
O=C(NCc1cc[nH]n1)N1CCN(c2ccccc2Cl)CC1,0.562,11.5
CCN1CCO[C@]2(CCC[C@H]2COCc2csc(C)n2)C1,-0.869,7.16
CCc1nnc(CN2CCCC(c3cc(C(F)(F)F)[nH]n3)C2)o1 (configuration not stated),1.01,-4.16
Cn1cnc(-c2cc(C(=O)N3CCOCC3)c3ccccn23)c1,1.18,-6.75
Cn1cc(C(=O)N2C[C@@H]3COC[C@]3(COCc3cccnc3)C2)cn1,-0.306,-6.37
O=C(Nc1nnc(C2CC2)s1)NC1CCN(Cc2ccccc2)C1 (configuration not stated),-0.344,-174
Cc1ccc(N2CCCC(NCC(=O)Nc3cc(C)no3)C2)nn1 (configuration not stated),-0.917,-55.3
Cc1cccc(C2(CNC(=O)CCN3C(=O)CCC3=O)CCCC2)c1,-4.05,9.87
Cc1nc(C)n(CC2CN(CCOCC(F)(F)F)CCO2)n1 (configuration not stated),3.1,8.57
CS(=O)(=O)NC[C@]12COC[C@H]1CN(C(=O)c1ccccc1)C2,-2.14,-16.8

# From ChEMBL document CHEMBL3988442, “University of Dundee, Small-Polar-MMV Screening Library” (2021)
